# Unmarked numbers belong to inactive results.
# Test system: Vero E6 infected with SARS-CoV-2
# Assay: inhibition of SARS-CoV-2 cytopathic effect; higher = more antiviral protection, active = above 15
# Conditions: 48 h
Structure (SMILES),inhibition of SARS-CoV-2 cytopathic effect (1 nM),inhibition of SARS-CoV-2 cytopathic effect (8.33 nM),inhibition of SARS-CoV-2 cytopathic effect (100 nM),inhibition of SARS-CoV-2 cytopathic effect (833.33 nM),inhibition of SARS-CoV-2 cytopathic effect (10000 nM)
COc1cc(-c2ncn(/C=C\C(=O)OC(C)C)n2)cc(C(F)(F)F)c1,-1.83%,-2.94%,-8.02%,-12.1%,-11.7%
Cc1cc(C(=O)O)sc1C(N)C(=O)O (stereo not given),0.31%,-0.48%,-1.39%,1.06%,-0.02%
CCCCCCCCNC(=O)/C(C#N)=C/c1cn(CCCN(C)C)c2ccccc12 [dynole-34-2],5.01%,2.28%,2.72%,0.28%,12.6%
O=S(=O)(O)c1cc(O)ccc1O [etamsylate],0.18%,-1.16%,-0.81%,0.23%,1.8%
O=C1COc2c(CCNCCN(C(=O)CCNCCc3ccc(Cl)c(Cl)c3)C3CCCCC3)ccc(O)c2N1,-5.28%,-4.67%,-5.93%,-1.32%,-3.71%
COc1cc2c(Nc3ccc(NC(=O)c4ccccc4)cc3)ncnc2cc1OCCCN1CCOCC1,-0.39%,0.92%,-0.95%,0.98%,0.98%
CCCCCCCCCCCCCCCCCC(=O)OCC(O)CO (stereo not given) [monostearin],3.45%,0.27%,0.45%,0.48%,-0.08%
CC(=O)N(C)c1cc(-c2ccnc3c(C(=O)c4cccs4)cnn23)ccc1F [lorediplon],0.42%,-0.41%,1.97%,1.05%,1.78%
CCOC(=O)Nc1nc2ccccc2[nH]1 [lobendazole],-9.74%,-7.4%,-4.73%,-6.72%,-11.2%
CO/N=C1\C[C@]2(C[C@@H]3C[C@@H](C/C=C(\C)C[C@@H](C)/C=C/C=C4\CO[C@@H]5[C@H](O)C(C)=C[C@@H](C(=O)O3)[C@]45O)O2)O[C@H](/C(C)=C/C(C)C)[C@H]1C [moxidectin],-5.37%,-7.08%,-3.57%,-4.07%,2.53%
Nc1ccc(-c2nc3ccc(-c4nc5ccc(N)cc5[nH]4)cc3[nH]2)cc1,-0.32%,0.21%,-0.94%,2.79%,6.35%
CC(=O)[C@H]1CC[C@H]2[C@@H]3CC[C@H]4C[C@H](O)CC[C@]4(C)[C@H]3C(=O)C[C@]12C [alfaxalone],-1.46%,0.56%,-1.95%,-1.55%,-4.57%
NCC[C@H](O)C(=O)N[C@@H]1C[C@H](N)[C@@H](O[C@H]2O[C@H](CN)[C@@H](O)[C@H](O)[C@H]2O)[C@H](O)[C@H]1O[C@H]1O[C@H](CO)[C@@H](O)[C@H](N)[C@H]1O [amikacin],-1.45%,0.75%,0.51%,2.36%,-0.28%
O=C(O)[C@H](O)c1ccccc1 [mandelic-acid],-0.12%,3.41%,3.65%,2.65%,-2.37%
CC(CN(C)C)CN1c2ccccc2CCc2ccccc21 (stereo not given) [trimipramine],-3.96%,-0.87%,-0.5%,-2.02%,-3.88%
CCCn1c(=O)c(C)cn2nc(N)nc12,3.43%,2.31%,-0.1%,2.28%,-2.15%
CC(C)(N)C(=O)N[C@H](COCc1ccccc1)C(=O)N1CCC2(CC1)CN(S(C)(=O)=O)c1ccccc12 [ibutamoren],1.85%,2.84%,0.93%,4.99%,2.99%
CCOC(=O)c1ccc(OC(=O)CCCCCNC(=N)N)cc1 [gabexate],-0.03%,-1.96%,1.38%,3.6%,3.31%
CCCCC(=O)N(Cc1ccc(-c2ccccc2-c2nnn[nH]2)cc1)[C@H](C(=O)O)C(C)C [valsartan],0.84%,-1.89%,0.86%,0.99%,0.91%

Structure (SMILES),inhibition of SARS-CoV-2 cytopathic effect (1 nM),inhibition of SARS-CoV-2 cytopathic effect (8.33 nM),inhibition of SARS-CoV-2 cytopathic effect (100 nM),inhibition of SARS-CoV-2 cytopathic effect (833.33 nM),inhibition of SARS-CoV-2 cytopathic effect (10000 nM)
O=S(=O)(O)c1ccc(-c2c3nc(c(-c4ccc(S(=O)(=O)O)cc4)c4ccc([nH]4)c(-c4ccc(S(=O)(=O)O)cc4)c4nc(c(-c5ccc(S(=O)(=O)O)cc5)c5ccc2[nH]5)C=C4)C=C3)cc1,-2.9%,-2.68%,-5.47%,-6.51%,-7.03%
COc1ccccc1S(=O)(=O)Nc1ccc2c(c1)CN(C)C(=O)N2,2.59%,3.07%,0.97%,1.47%,-5.29%
COc1ccc(/C=C\c2cc(OC)c(OC)c(OC)c2)cc1OP(=O)(O)O [fosbretabulin],0.43%,0.77%,-1.34%,-0.84%,-0.38%
CCOC(=O)[C@H](CCc1ccccc1)N[C@H]1CS[C@H](c2cccs2)CN(CC(=O)O)C1=O [temocapril],-2.77%,-0.7%,1.38%,-0.25%,-3.19%
C[C@@H]1CC(=O)NN=C1c1ccc(NN=C(C#N)C#N)cc1 [levosimendan],-0.58%,0.74%,0.3%,1.84%,1.18%
NC1=N[C@@]2(c3cc(NC(=O)c4ccc(F)cn4)ccc3F)COC[C@H]2CS1,-3.54%,-0.32%,-4.37%,-2.3%,-4.47%
N=C(N)SCCc1ccc(OCc2ccc([N+](=O)[O-])cc2)cc1,1.92%,-1.12%,-0.47%,-2.92%,-4.41%
Nc1nc(N)c(N=O)c(OCC2CCCCC2)n1,-3.27%,3.73%,1.88%,5.81%,18.5% (active)
"CC1(C)[C@H]2CC[C@]1(C)[C@@H](O)[C@H]2O [cis-exo-camphanediol-2,3]",1.51%,2.75%,4.45%,5.23%,0.605%
NC(=O)C(c1ccccc1)(c1ccc(F)cc1)c1ccc(F)cc1 [senicapoc],-2.77%,-1.48%,-2.37%,0.14%,-0.54%
Cc1nc(C)c(-c2ccc(C3CCC(CC(=O)O)CC3)cc2)nc1C(N)=O (stereo not given),5.02%,2.17%,0.91%,3.12%,-3.42%
COc1ccc(CCCO[C@@H](Cn2ccnc2)c2ccc(OC)cc2)cc1,-4.38%,-5.95%,-10.2%,-1.69%,0.39%
c1ccc(-c2ccc(CNc3nc(-c4ccccn4)nnc3-c3ccccc3)cc2)cc1,1.58%,0.74%,-1.15%,-4.89%,-14.7%
COc1ccccc1N1CCN(CCN2C(=O)CC3(CCCC3)CC2=O)CC1,0.12%,1.57%,2.97%,1.51%,0.47%
CC(=O)Nc1ncc([N+](=O)[O-])s1 [nithiamide],-2.44%,-2.01%,-13.5%,-2.95%,-1.53%
COC(=O)[C@H]1[C@H]2C[C@@H]3c4[nH]c5cc(OC)ccc5c4CCN3C[C@H]2C[C@@H](OC(=O)c2cc(OC)c(OC)c(OC)c2)[C@@H]1OC [reserpine],1.33%,3.05%,0.71%,3.56%,7.95%
O=c1cc[nH]c(=S)[nH]1 [2-thiouracil],3.22%,2.55%,2.51%,0.11%,-0.68%
CCOC(=O)C1=C(N)Oc2ccc(Br)cc2C1C(C#N)C(=O)OCC (stereo not given),-0.86%,0.28%,0.47%,0.895%,2.46%
CN[C@H](CC(C)C)C(=O)N[C@H]1C(=O)N[C@@H](CC(N)=O)C(=O)N[C@H]2C(=O)N[C@H]3C(=O)N[C@H](C(=O)N[C@H](C(=O)O)c4cc(O)cc(O)c4-c4cc3ccc4O)[C@H](O[C@H]3C[C@](C)(N)[C@@H](O)[C@H](C)O3)c3ccc(c(Cl)c3)Oc3cc2cc(c3O[C@@H]2O[C@H](CO)[C@@H](O)[C@H](O)[C@H]2O[C@H]2C[C@](C)(NCc3ccc(-c4ccc(Cl)cc4)cc3)[C@@H](O)[C@H](C)O2)Oc2ccc(cc2Cl)[C@H]1O [oritavancin],2.97%,3.58%,-0.56%,0.82%,0.93%

# Reference: the supplement of paper PMC13380429
